Screening results deposited in PubChem BioAssay by National Center for Advancing Translational Sciences (NCATS).
Pol iota inh: DNA polymerase iota (human) inhibition. Q9UNA4. Pol iota fluorescent replication assay, 10 min. Potency, µM (doses to about 115 µM), for the others: at the top dose activity, negative = inhibition, hits mostly inhibitors. actives 1% (n = 390,000). AID 588590
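Fluorescent replication assay read twice, at 0 min and 10 min after adding 50 nM (final) substrate. Enzyme (10 nM) and compounds were first incubated 15 min at room temperature; enzyme-free buffer wells were negative controls.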
POLB inh: DNA polymerase beta (human) inhibition; Potency, µM (highest dose often 114 µM), for the others: at the highest dose activity change, negative = inhibition, usual class: inhibitors; Pol beta primer extension/strand displacement, fluorescence kinetic; actives 1.3% (n = 340,000); further: on the % scale 0 is the no-effect control and ±100 the full control effect
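10 nM enzyme + cpd, 15 min RT; start with substrate 50 nM final; read 0 min and after 10 min RT. Corrected, normalized data; 4-parameter Hill curve fit.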
Pol eta inh: inhibitors of human DNA polymerase eta | Q9Y253 | recombinant Pol eta, fluorescent DNA replication assay | Potency, µM (top dose mostly 114 µM), for the others: at the top dose activity change, negative = inhibition, usual class: inhibitors | actives 1.2% (n = 390,000) | AID 588591; further: on the % scale 0 is the no-effect control and ±100 the full control effect
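Pol eta (10 nM) was preincubated with compounds for 15 min at room temperature, after which fluorescent replication substrate (50 nM final) was added to start the reaction. Fluorescence was read kinetically at 0 and 10 min.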
POLK inh: blocks human DNA polymerase kappa activity; Q9UBT6; purified Pol kappa, fluorescent DNA synthesis assay, 10 min; Potency, µM (top dose mostly 107 µM), inactives show at the top dose activity, negative = inhibition, usual class: inhibitors; actives 0.53% (n = 400,000); AID 588579; further: on the % scale 0 is the no-effect control and ±100 the full control effect
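Fluorescent qHTS in 1536-well format: enzyme (10 nM) and compound sat 15 min at room temperature before 50 nM substrate (final) was added. Signal taken at 0 and 10 min; no-enzyme buffer wells were negative controls.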
WRN helicase inh: blocks human WRN helicase. WRN helicase unwinding, fluorescent forked duplex, kinetic. Potency, µM (series often up to 114 µM), without a hit: at the top dose activity change, negative = inhibition, most hits filed as inhibitors. actives 0.46% (n = 360,000). AID 651768. Q14191; further: on the % scale 0 is the no-effect control and ±100 the full control effect; nearly all actives have a fitted effect of over 55% in size
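Fluorescence dequenching readout, ex 525 nm/em 598 nm, kinetic mode: forked duplex DNA (100 nM final) with adjacent fluorophore and quencher unwound by WRN (20 nM final) with 2 mM ATP. Compound preincubation 15 min, room temperature.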
FEN1 inhibitor: blocks human flap endonuclease 1; Potency, µM (doses to about 114 µM), for the others: at the highest dose activity change, negative = inhibition, usual class: inhibitors; actives 0.35% (n = 390,000); Recombinant FEN1 flap cleavage, fluorescence, 15 min; further: on the % scale 0 is the no-effect control and ±100 the full control effect; nearly all actives have a fitted effect of over 65% in size
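Enzyme 10 nM, 15 min RT preincubation with compound; start with substrate 50 nM final; reads at 0 and 15 min; qHTS titration, four-parameter Hill fit.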
Starred values were filed as active, the others as inactive; ? = inconclusive; nt = not tested or not shown; [ ] = dose if it differs, or a comment. Hits are enriched below; roughly 2.4% of the tested compounds scored in any of these assays. The call rests on the fitted dose curve; in most records, active means well fitted curve in the direction sought with a large enough effect; inconclusive means small, poorly fitted or top-dose-only effect, or another doubt; inactive means no such curve, though single readings can be large; an effect the other way counts as inactive or inconclusive. Potency means the concentration at half of the fitted maximal effect.

SMILES	Pol iota inh	POLB inh	Pol eta inh	POLK inh	WRN helicase inh	FEN1 inhibitor
O=C1c2ccccc2C(=O)N1c1ccccc1	24%	nt	-11%	5%	-5%	1%
c1ccc(-c2nnc(CN3CCN(c4ccccn4)CC3)o2)cc1	21%	1%	-14%	-3%	nt	2%
COc1cc2ccc(=O)oc2c(O)c1O	?	nt	-4%	50µM*	-14%	8.9µM*
C/C(=N\OCC(=O)OCC(=O)NCc1ccccc1)c1ccc2c(c1)OCO2	40µM*	nt	20µM*	?	?	-1%
O=C(NCCc1ccc(Cl)cc1)c1cc2c(s1)-c1ccccc1OC2	89µM*	35µM*	-9%	?	nt	-14%
Cc1c(C(=O)O)cccc1-n1c(C)cc(/C=N/Nc2ccc([N+](=O)[O-])cn2)c1C	50µM*	25µM*	?	79µM*	-1%[11.6 µM]	-15%
Cc1cccc(CNC(=O)C2CCN(S(=O)(=O)c3ccc4c(c3)CCCN4C(=O)C3CCC3)CC2)c1	0%	-1%	-22%	-5%[60.1 µM]	nt	6%
Cc1cc(NC(=O)CSc2nnc(-c3cccc(F)c3)n2N)no1	71µM*	nt	-19%	-5%	-5%	20%
COCCCN(C(=O)c1cc2c(s1)CCC2)c1c(N)n(Cc2ccccc2)c(=O)[nH]c1=O	32µM*	13µM*	?	?	?	-5%
CCCCNC(=O)N1CCN(c2ccnc3cc(Cl)ccc23)CC1	28µM*	2%	?	-3%	50µM*	?
COc1ccc2[nH]c3nc(SCC(=O)Nc4ccc5c(c4)OCO5)nnc3c2c1	?	22µM*	?	-3%	-17%	4%
Cc1ccccc1NC(=O)COC(=O)c1ccc(S(C)(=O)=O)c([N+](=O)[O-])c1	?	?	89µM*	-4%	-9%[11.6 µM]	-10%
CCC(C)CC(C)CC(C)C(=O)/C=C(/O)C(C)CC(C)C/C=C/C(C)C(O)C(C)C(O)CC1CCC(C)(C)O1 (configuration not stated)	nt	nt	nt	-5%[60.1 µM]	nt	nt
Cn1c(=O)cc(Nc2ccccc2)[nH]c1=O	137%	-6%	-5%	-8%	-28%	4%
O=S(=O)(c1ccc(Cl)cc1)N1CCN(c2nc(-c3ccccc3)nc3ccccc23)CC1	-1%	nt	nt	6%	nt	-22%
COc1ccc(CC(=O)NO)cc1OC	13%	nt	nt	9%	nt	18%
COc1ccc(C(=O)Nc2nc3c(s2)Cc2cc(OC)ccc2-3)cc1	?	87%	?	-10%	-15%	-25%
C[N+]1(C)CCC[C@H]1C(=O)[O-]	nt	nt	nt	9%[60.1 µM]	nt	nt
Cc1cc(/C=C/c2ccnc3ccccc23)ccc1N	?	nt	nt	?	nt	-13%
COc1cc(N)c(C(=O)c2nccc3cc(OC)c(OC)cc23)cc1OC	234%	44%	11%	3%	-31%	8%
CC(OC(=O)c1cccc(O)c1)C(=O)N(C)Cc1ccccc1 (configuration not stated)	14%	nt	0%	-3%	-10%	-3%
Cc1ccc(S(=O)(=O)N(CC(O)Cn2c3ccccc3c3ccccc32)c2cccc(C(=O)N(C)C)c2)cc1 (configuration not stated)	89µM*	-16%	-13%	79µM*	nt	89µM*
CCOP(=O)(OCC)C(C#N)=C1SCN(c2ccccc2)CS1	?	nt	40µM*	-15%	-13%	13%
C=CCn1c(SCc2cc(=O)n3ccsc3n2)nc2sc(C)c(C)c2c1=O	32µM*	50µM*	?	-42%	-11%[57.1 µM]	6%
Cc1[nH]n(C(N)=S)c(=O)c1N=Nc1cccc([N+](=O)[O-])c1C	-5%	-9%	-10%	-4%	-4%	4%
SMILES	Pol iota inh	POLB inh	Pol eta inh	POLK inh	WRN helicase inh	FEN1 inhibitor
OCCn1c(CSc2nnc(-c3ccco3)n2-c2ccccc2)nc2ccc(Cl)cc21	?	20µM*	?	2%	-20%	-15%
COc1cc(/C=C(\C#N)c2nc3ccccc3[nH]2)ccc1OCc1cccc(C(F)(F)F)c1	?	3.5µM*	nt	-6%	nt	-23%
Cc1cc(O)c(C(c2cccc(F)c2)N2CCN(c3ccccc3)CC2)c(=O)n1Cc1ccco1 (configuration not stated)	16%	-18%	-19%	-10%[60.1 µM]	nt	-12%
Cc1cc(O)c(CN2CCN(c3ccccc3)CC2)c2oc(=O)cc(C)c12	7%	-12%	nt	-5%	nt	-10%
COc1ccc(NC(=O)c2cc(-c3ccc(F)cc3)no2)cc1OC	31%	0%	-18%	-2%	nt	-15%
COc1ccc(-n2c(SCC(=O)NCc3ccco3)nc3sc4c(c3c2=O)CCN(C)C4)cc1	32µM*	?	?	-24%	7%[11.6 µM]	-2%
Cc1c(Cl)cccc1NC(=O)Cn1nnc(-c2nc(-c3ccccc3)no2)c1N	30%	32%	nt	11%	nt	5%
CCn1cc(C(=O)O)c(=O)c2cc(F)c(N3CCN(S(=O)(=O)c4ccc(NC(C)=O)cc4)CC3)cc21	-19%	20µM*	?	-37%	?	?
COc1ccc(-c2nc3ccc(NS(=O)(=O)c4ccc(Cl)cc4)cc3o2)cc1	4%	?	nt	-8%	nt	-16%
CCc1cc2c(=O)n(Cc3ccco3)c(SCC(=O)N(C)C3CCS(=O)(=O)C3)nc2s1 (configuration not stated)	?	20µM*	-10%	?	-13%	0%
CC(C)(C)n1ncc2c(=O)n(Cc3c(F)ccc(F)c3Cl)cnc21	7%	nt	nt	-18%	nt	-7%
COc1cc(-c2nnc(SCCOc3ccc(Cl)cc3)o2)cc(OC)c1OC	10%	-18%	-15%	-13%	nt	-6%
C[C@H](NC(=O)C1CC(=O)N(c2ccc3c(c2)OCO3)C1)C(=O)NC1CCCC1 (some centres not stated)	50%	23%	-14%	-2%	2%	20%
Cc1ccc2c(CC(=O)Nc3sccc3C(N)=O)coc2c1	79µM*	2%	?	-29%	-9%[57.1 µM]	?
CCOC(=O)c1c(C)[nH]c(C)c1S(=O)(=O)N(C)CC(=O)Nc1ccc(C)cc1Br	21%	-24%	-22%	-9%	nt	-3%
CCOC(=O)CSc1nc2cc3c(cc2c(=O)n1CCCC(=O)NCc1ccc2c(c1)OCO2)OCO3	-1%	-3%	-11%	6%[60.1 µM]	nt	10%
CCCN1CCC(=O)N(CCSc2ccc(Br)cc2)CC1	-2%	nt	nt	-9%	nt	-4%
Oc1ccc(Br)cc1C1C=C(c2ccc3c(c2)OCO3)NC(c2ccc(F)c(Br)c2)N1 (configuration not stated)	13µM*	nt	nt	4%	nt	-7%
